Shown are actives, neighbours in structure and some others; about 2.5% of the full set was active somewhere.
Cruzain noTriton: blocks cruzain activity in detergent-free assay | hit rate 2.3% among 200,000 | Potency, µM, for inactives: max response, negative = inhibition, hits mostly inhibitors | P25779 | purified cruzain, Z-FR-AMC fluorescence, no detergent;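 note: plate controls were enzyme without inhibitor for no effect and buffer without enzyme for full effect; nearly all actives have a fitted effect of over 40% in size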
Target sequence (P25779 123-467 limits assumed): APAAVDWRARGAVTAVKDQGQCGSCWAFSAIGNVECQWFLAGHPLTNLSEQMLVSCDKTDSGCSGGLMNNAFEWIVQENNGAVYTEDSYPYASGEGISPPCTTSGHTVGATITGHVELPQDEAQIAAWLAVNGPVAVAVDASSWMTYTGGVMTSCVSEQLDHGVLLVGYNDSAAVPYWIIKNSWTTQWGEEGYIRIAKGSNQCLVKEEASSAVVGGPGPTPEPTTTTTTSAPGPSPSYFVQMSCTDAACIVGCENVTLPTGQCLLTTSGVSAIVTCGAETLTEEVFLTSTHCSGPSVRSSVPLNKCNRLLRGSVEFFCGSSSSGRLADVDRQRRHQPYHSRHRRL
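Purified cruzain at 1.5 nM, pre-incubated 15 min with compound at room temperature in 100 mM sodium acetate pH 5.5, 5 mM DTT, 0.00005% Triton X-100. Reaction started with 2 uM Z-FR-AMC; AMC fluorescence increase over 60 s gives rate.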
Cruzain Triton: inhibitors of Trypanosoma cruzi cruzain with detergent | purified cruzain, Z-FR-AMC fluorescence, 0.01% Triton | Potency, µM, for the others: max response, negative = inhibition, hits mostly inhibitors | P25779 | hit rate 0.43% among 200,000;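 note: plate controls were neutral wells for no effect and buffer without enzyme for full effect; nearly all actives have a fitted effect of over 40% in size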
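Enzyme 1.5 nM, Z-FR-AMC 2 uM, NaOAc 100 mM pH 5.5, DTT 5 mM, Triton X-100 0.01%; 15 min RT compound preincubation; kinetic ex360/em450, 60 s delta.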
Numbers without * were called inactive; ? = inconclusive. Calls come from the whole dose curve; as a rule, active = well fitted curve in the direction sought with a large enough effect; inconclusive = small, poorly fitted or top-dose-only effect, or another doubt; inactive = no such curve, though single readings can be large; an effect the other way counts as inactive or inconclusive. Potency is the fitted concentration of half-maximal effect.

SMILES	Cruzain noTriton	Cruzain Triton
CCN1CCc2c(sc(N)c2C#N)C1	-5%	-3%
COc1cc(NS(=O)(=O)c2ccc(NS(=O)(=O)c3ccccc3)cc2)nc(OC)n1	-3%	-2%
COc1cccc(NC(=O)CSCn2nnc3c(=O)[nH]c(Cc4ccc(F)cc4)nc32)c1	-3%	-3%
CCOC(=O)c1c(NC(=O)c2ccccc2)sc2c(O)c(CN(CC)CC)ccc12	16µM*	-1%
COc1ccc(Br)cc1CNC(=O)c1ccc2c(c1)N(Cc1ccc(C)cc1)CCS2	10µM*	-5%
O=C1CS(=O)(=O)C2(C(=O)N(Cc3ccccc3)c3ccccc32)N1c1ccccc1 (stereo unspecified)	?	1%
COc1ccc(-c2cc3ccccc3c(=O)o2)cc1	23%	0%
COc1ccccc1NC(=O)c1c(Nc2ccccc2C)sc(C(=O)Nc2cccc(Cl)c2)c1N	3.2µM*	2%
CCc1ccc(NC(=O)Cn2c(=O)n(Cc3nc(-c4ccccc4)no3)c(=O)c3cc4c(cc32)OCO4)cc1	16µM*	-2%
COc1ccccc1-c1cc(-c2ccccc2)nc(SC(C(N)=O)c2ccccc2)c1C#N (stereo unspecified)	7.9µM*	5%
Cc1cc(C(=O)COC(=O)C2=COCCO2)c(C)n1-c1ccc2c(c1)OCO2	-14%	-3%
Cc1[nH]c2c(C)cccc2c1CCNC(=O)c1ccc2c(c1[N+](=O)[O-])C(=O)c1ccccc1C2=O	7.9µM*	3%
Cn1c2ccc(F)cc2c2nnc(SCCN3CCCCC3)nc21	13µM*	14µM*
CCc1nn(CC(=O)NCCc2ccc(OC)cc2OC)c(=O)c2cc3sccc3n12	-13%	-2%
CCn1c(=N)c(C(=O)NCc2ccccc2)cc2c(=O)n3cccc(C)c3nc21	14%	-6%
Cc1ccc(C)c(N2CCN(C(=O)C3CCCN(S(=O)(=O)c4ccc5c(c4)oc(=O)n5C)C3)CC2)c1 (stereo unspecified)	13%	-1%
Cc1cccc(NC(=O)CSc2nnc(-c3ccco3)c(-c3ccco3)n2)c1C	7.9µM*	28µM*
Cc1cc(C)n2nc(CC(=O)NCc3ccccc3Cl)nc2n1	8%	16µM*
O=C(Nc1nc2ccc(F)cc2s1)c1cccc(S(=O)(=O)N2CCc3ccccc32)c1	7.9µM*	-1%
O=C(N/N=C/c1cccc([N+](=O)[O-])c1)c1ccc2c(c1)OCCO2	5%	-5%
COc1cccc(Oc2nc(C)nc3c2oc2ccccc23)c1	?	-4%
CCCCCN1C(C(=O)c2ccccc2)=C(NC(C)=O)c2ccccc2S1(=O)=O	4%	-11%
Cc1ccc(S(=O)(=O)c2nnn3c2nc(NCc2ccc4c(c2)OCO4)c2sccc23)cc1C	25µM*	-6%
Cc1cc2oc3c(c(=O)c2cc1C)C(c1cccc(Br)c1)N(Cc1ccco1)C3=O (stereo unspecified)	?	-3%
Cc1cc(C)n(Cc2ccc(Cl)cc2Cl)c(=O)c1S(=O)(=O)c1ccccc1	-14%	-9%
SMILES	Cruzain noTriton	Cruzain Triton
Cc1ccc2nc(SCc3nnc(-c4ccccc4)o3)[nH]c2c1	-18%	-25%
Cc1ccn2c(Nc3c(C)cccc3C)c(-c3ccsc3)nc2c1	?	-13%
CCC(=O)N1CCCc2cc(S(=O)(=O)N3CCC(C(=O)NC4CCC(C)CC4)CC3)ccc21 (stereo unspecified)	?	-2%
O=C(CSc1nc2c(c(=O)[nH]1)CCC2)Nc1cc(C(F)(F)F)ccc1Cl	-5%	-5%
COc1cc(NC(=O)COC(=O)C2CC2)c(C)cc1[N+](=O)[O-]	-2%	-5%
CCCCOc1ccc(NC(=O)C(=O)NCCC2=CCCCC2)cc1	10µM*	3%
Cc1ccc(N(CC(=O)N/N=C/c2ccc(OC3CSC3)cc2)S(=O)(=O)c2ccccc2)cc1	?	-1%
CC1Cc2ccccc2N1c1nc(C2CC2)nc2c1nnn2Cc1ccccc1 (stereo unspecified)	20µM*	-17%
O=C(Nc1ccccc1F)c1ccc(CNS(=O)(=O)c2cccc(C(F)(F)F)c2)cc1	?	3%
COc1cc(NC(=O)COC(=O)CNC(=O)c2cc(C)cc(C)c2)c(C)cc1[N+](=O)[O-]	-20%	?
O=C(NCCCN1CCN(c2cccc(Cl)c2)CC1)c1cnn(-c2ccc(F)cc2)c1-n1cccc1	2%	-3%
CCOC(=O)c1c(-c2ccc(F)cc2)csc1NC(=O)c1c(-c2ccccc2)noc1C	-49%	-5%
CN1CCN(C2=C(Cl)C(=O)N(c3ccc(Cl)cc3)C2=O)CC1	25µM*	?
Cc1oc2ncn(CC(C)C)c(=O)c2c1C(=O)Nc1cc(F)ccc1F	-19%	-1%
COc1ccc(NC(=O)c2c(NCc3ccc(C)o3)sc3c2CCC(C)C3)c(OC)c1 (stereo unspecified)	-3%	-11%
CCn1c(NC(=O)C2CCCCC2)nc2ccccc21	-25%	-4%
CCC(=O)N1CCc2cc(Br)cc(S(=O)(=O)N3CCC(C(=O)Nc4ccccc4CC)CC3)c21	?	-12%
COC(=O)c1ccccc1NC(=O)NCc1ccc2c(c1)CCN2C(=O)c1ccccc1	-9%	-4%
